The list is not random: actives were taken first. Their share in the collection is about 1.2%.
Statin myotox sup: suppressors of statin myotoxicity in C2C12 myotubes, primary screen, cell-based, single point, plate reader | C2C12 myotubes + simvastatin, ATP luminescence, 48 h; scaled: DMSO 0, geranylgeraniol control 100 | rescue of ATP level, % at 7.49 µM | AID 602340, 2012 | 0.78% of 330,000 active;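 active = mean ATP rescue above about 67%, or every replicate alone reaching that limit, limit read from the data, passing the limit was not always enough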;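 also: myotubes were challenged with 10 µM simvastatin during compound exposure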
miR-122 sensor: miR-122 Renilla sensor signal increase in Huh7, primary screen, miR-122 inhibitor project, cell-based, single point, plate reader. 0.3% of 340,000 active. Huh7 miR-122 Renilla luciferase sensor, 48 h; neutral wells = 0, positive control = 100. AID 602342, 2012. activation (reporter increase), % at 12.5 µM;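 active = mean replicate activation score at least 90 and every replicate individually at or above 90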;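 also: higher luciferase means less miR-122 activity so hits act as miR-122 inhibitors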
NSD2 HMT inh: NSD2 histone methyltransferase inhibitors, primary screen, biochemical, AlphaScreen, single concentration, set 2 | NSD2 peptide methylation, 120 min | AID 743445, 2014 | inhibition, % at 12.5 µM | 0.54% of 310,000 active | Histone-lysine N-methyltransferase NSD2 (Homo sapiens), O96028; in the data active = inhibition above about 50%
Target sequence (O96028 whole entry, looked up): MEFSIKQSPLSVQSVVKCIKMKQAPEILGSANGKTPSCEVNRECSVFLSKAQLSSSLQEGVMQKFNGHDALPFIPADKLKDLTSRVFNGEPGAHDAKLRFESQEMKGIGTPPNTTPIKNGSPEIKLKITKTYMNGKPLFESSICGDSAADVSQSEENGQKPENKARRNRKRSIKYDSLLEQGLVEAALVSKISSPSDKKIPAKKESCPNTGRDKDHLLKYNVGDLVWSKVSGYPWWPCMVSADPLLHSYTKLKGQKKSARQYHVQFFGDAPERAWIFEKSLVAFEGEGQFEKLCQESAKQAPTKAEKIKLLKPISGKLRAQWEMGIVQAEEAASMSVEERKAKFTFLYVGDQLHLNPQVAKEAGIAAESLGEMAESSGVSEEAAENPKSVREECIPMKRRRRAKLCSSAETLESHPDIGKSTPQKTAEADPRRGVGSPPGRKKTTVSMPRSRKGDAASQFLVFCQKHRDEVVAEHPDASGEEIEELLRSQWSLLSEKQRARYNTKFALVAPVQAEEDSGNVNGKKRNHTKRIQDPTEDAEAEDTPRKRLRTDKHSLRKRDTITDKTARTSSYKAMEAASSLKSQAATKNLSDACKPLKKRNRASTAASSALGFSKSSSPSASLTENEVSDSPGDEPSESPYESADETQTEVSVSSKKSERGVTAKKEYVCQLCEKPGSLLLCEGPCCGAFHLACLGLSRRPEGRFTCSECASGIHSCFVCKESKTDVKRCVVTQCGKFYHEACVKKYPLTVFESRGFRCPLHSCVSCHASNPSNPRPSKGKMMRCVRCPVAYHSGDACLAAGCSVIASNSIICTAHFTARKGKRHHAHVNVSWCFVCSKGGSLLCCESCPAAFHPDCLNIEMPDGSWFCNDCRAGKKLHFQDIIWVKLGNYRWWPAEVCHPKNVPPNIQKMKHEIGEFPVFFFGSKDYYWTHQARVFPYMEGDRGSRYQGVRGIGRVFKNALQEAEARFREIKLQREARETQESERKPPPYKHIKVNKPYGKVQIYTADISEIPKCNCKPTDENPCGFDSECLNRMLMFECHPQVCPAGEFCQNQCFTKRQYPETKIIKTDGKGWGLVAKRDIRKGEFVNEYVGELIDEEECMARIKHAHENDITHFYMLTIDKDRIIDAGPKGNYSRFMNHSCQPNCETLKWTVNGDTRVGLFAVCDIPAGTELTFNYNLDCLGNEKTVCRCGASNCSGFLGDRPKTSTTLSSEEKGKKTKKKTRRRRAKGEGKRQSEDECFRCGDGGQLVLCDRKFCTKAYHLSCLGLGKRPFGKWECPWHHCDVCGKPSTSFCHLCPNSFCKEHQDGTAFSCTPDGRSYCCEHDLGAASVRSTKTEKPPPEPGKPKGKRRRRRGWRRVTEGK
PglD inh: C. jejuni PglD acetyltransferase inhibitors, primary screen, biochemical, DTNB colorimetric, single point | inhibition, % at 12.5 µM | purified PglD enzyme, DTNB colorimetric CoA detection | UDP-N-acetylbacillosamine N-acetyltransferase PglD (Campylobacter jejuni) | 0.098% of 360,000 active; in the data active = inhibition above about 16%, passing the limit was not always enough
The depositor's hits bear a star; . = no result given; [ ] = another dose, or the depositor's remark.

SMILES	Statin myotox sup	miR-122 sensor	NSD2 HMT inh	PglD inh
CCCCN(Cc1cc2cc(OC)ccc2[nH]c1=O)C(=O)COc1ccccc1	-8.1	4.7	-2.4	-3.0
Cc1ccc(NC(=S)NCc2ccc(F)cc2)cc1	1.1	106.2*	-0.6	9.0
Cc1ccc(NS(=O)(=O)c2ccc3c(c2)N(C)CCO3)cc1	-1.7	.	7.4	-0.7
C[C@H](CO)N1C[C@H](C)[C@H](CN(C)Cc2ccc(C(=O)Nc3ccccc3N)cc2)Oc2ccc(NC(=O)C3CC3)cc2CC1=O	7.7	165.3*[16.7 µM]	.	1.1
COc1ccc(CN2[C@H](CO)[C@H]3c4ccccc4NC[C@H]32)cc1	157.2*	0.0[16.7 µM]	.	-2.5
CCCC#Cc1cnc2c(c1)C(=O)N([C@@H](C)CO)C[C@H](C)[C@@H](CN(C)C(=O)CN1CCOCC1)O2	2.7	-5.2[16.7 µM]	.	-0.2
CCCCn1c(=O)[nH]c(=O)c2c1nc(CN(C)Cc1cccc(OC)c1OC)n2CCC	5.9	-2.2	20.4	6.5
CCCCCn1c(CCC(=O)Oc2ccccc2OC)nc2c1c(=O)[nH]c(=O)n2CCCC	129.2*	-0.8	-1.7	1.9
O=C(NC1CCSc2ccccc21)c1cccc(OC(F)F)c1 (configuration not stated)	67.1*	2.0	-0.7	9.4
C[C@H]1CN([C@@H](C)CO)S(=O)(=O)c2ccc(-c3ccc(C#N)cc3)cc2O[C@H]1CN(C)Cc1ccccn1	-5.5	.	.	1.3
COc1cc(SC)ccc1C(=O)Nc1ccccc1C#N	98.7*	4.1	-0.9	3.0
CO[C@@H]1CN(C)C(=O)c2ccc(NS(=O)(=O)c3cn(C)cn3)cc2OC[C@@H](C)N(C)C[C@H]1C	-3.4	-12.6[16.7 µM]	.	0.4
Cc1ccc(OCc2nnc(SCC(=O)c3ccccc3)n2Cc2ccco2)cc1	76.9*	7.3	0.2	0.3
CC(=O)Nc1cccc(-c2ccnc3c2CC(C)(C(=O)Nc2ccc(Cl)c(C(F)(F)F)c2)O3)c1 (configuration not stated)	80.5*	1.0	1.7	11.4
Cn1cccc1C(=O)C(=O)Nc1cc(Cl)cc(Cl)c1	.	-5.6	-2.7	3.4
CCc1ccccc1NC(=O)CCN1C(=O)c2ccccc2C1=O	132.8*	-2.6	-0.5	-1.7
Cc1ccccc1NC(=O)c1ccc(Cl)c(NC(=O)c2ccco2)c1	.	.	1.1	.
Cc1cc(C)nc(Sc2nc(Cl)nc(N(c3ccccc3)c3ccccc3)n2)n1	101.6*	-2.1	2.5	6.1
CCCC(=O)Nc1ccc2c(c1)OC[C@@H](C)N(Cc1cncnc1)C[C@H](C)[C@H](OC)CN(C)C2=O	4.9	.	.	2.0
CCCCOC(=O)CSc1nc(N)c(C#N)c(-c2ccc(OC)cc2)c1C#N	90.2*	-3.7	-8.8	-3.3
CCOC(=O)c1c(-c2cccs2)csc1NC(=O)CN1CCOCC1	92.7*	-4.0	1.3	-9.3
C[C@@H]1CN([C@@H](C)CO)C(=O)Cc2cc(NC(=O)Nc3cccc4ccccc34)ccc2O[C@@H]1CN(C)C(=O)NC1CCCCC1	-32.3	167.0*[16.7 µM]	.	2.1
CCN(CC)CCOc1nc(C)nc2c1oc1ccccc12	3.0	0.3	10.0	-3.7
COc1ccc2[nH]c(=O)c(CN(C)C(=O)COc3ccccc3)cc2c1	72.2*	0.5	2.0	0.6
CCc1c(C(=O)NC2CCCCC2)[nH]c(C)c1C(C)=O	-0.2	212.3*	2.9	6.0
SMILES	Statin myotox sup	miR-122 sensor	NSD2 HMT inh	PglD inh
CN1C(=O)c2cc(NC(=O)c3cscn3)ccc2OC[C@H]2O[C@H](CC(=O)NCc3ccc(Cl)c(Cl)c3)CC[C@H]21	78.2*	-28.3[16.7 µM]	.	0.1
CCOc1cc2[nH]c(=S)n(CCCN(CC)CC)c(=O)c2cc1OCC	-8.0	-15.5	39.8	-4.0
C[C@H](CO)N1C[C@H](C)[C@H](CN(C)C(=O)Nc2ccc(F)cc2)OCCCC[C@H](C)Oc2ccc(NC(=O)Cc3ccccc3)cc2C1=O	106.6*	2.6[16.7 µM]	.	-0.5
O=C(Nc1ccc2c(c1)[C@@H]1C[C@H](CC(=O)N3CCOCC3)O[C@H](CO)[C@@H]1O2)C1CCC1	4.6	4.1[16.7 µM]	.	5.4
C[C@@H]1CCCCO[C@@H](CN(C)C(=O)Cc2ccccc2)[C@@H](C)CN([C@H](C)CO)C(=O)c2cc(NC(=O)c3ccncc3)ccc2O1	.	5.8[16.7 µM]	.	3.6
O=C(c1ccc(S(=O)(=O)NCc2ccco2)cc1)N1CCCC1	2.0	-0.1	-1.1	5.5
C[C@@H]1CN([C@@H](C)CO)C(=O)c2cccc(N(C)C)c2O[C@@H]1CN(C)C(=O)Nc1ccccc1	0.4	7.8[16.7 µM]	.	5.3
CC(=O)CCc1c[nH]c2c(C(=O)O)cccc12	103.8*	4.9	0.0	2.6
C[C@@H]1CN([C@@H](C)CO)C(=O)c2cc(C#CC3CC3)cnc2O[C@@H]1CN(C)C(=O)c1ccncc1	14.6	-1.5[16.7 µM]	.	.
